A short description of assay [1]: NCI Yeast Anticancer Drug Screen. Data for the rad50 strain (AID 155).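 Further: 0% = growth of vehicle-only cultures of the same strain.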 As to conditions: S. cerevisiae rad50 strain growth inhibition; at 50.0 µM; active compounds read high. An outline of the steps: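 Readout: growth inhibition relative to vehicle-treated cultures. Compound exposure was carried out in a genetically defined yeast strain deficient in DNA damage repair.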

Assay [2] in a line: NCI Yeast Anticancer Drug Screen. Data for the mec2-1 strain (AID 157). The note with it: S. cerevisiae mec2-1 strain, at 50.0 µM, active compounds read high. In short, it runs like this: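 Readout is yeast growth inhibition, normalised to vehicle-treated controls, in the mec2-1 strain exposed to compound.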
Assay [3] in a line: NCI Yeast Anticancer Drug Screen. Data for the cln2 rad14 strain (AID 165).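 Further: 0% = growth equal to vehicle treated cultures.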 The note with it: S. cerevisiae cln2 rad14 strain, at 50.0 µM, active compounds read high. An outline of the steps: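 Relative to vehicle controls, growth inhibition of compound-treated cln2 rad14 yeast was recorded.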
Assay [4] is described as follows: NCI Yeast Anticancer Drug Screen. Data for the bub3 strain (AID 167). The note with it: S. cerevisiae bub3 mutant strain, at 50.0 µM, active compounds read high. An outline of the steps:
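Readout: yeast growth inhibition, expressed relative to vehicle-only wells. The test organism is a mutant strain from a panel with lesions in DNA repair or checkpoint genes.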

Assay [5] is described as follows: NCI Yeast Anticancer Drug Screen. Data for the mlh1 rad18 strain (AID 175). As to conditions: S. cerevisiae mlh1 rad18 strain growth inhibition; at 50.0 µM; active compounds read high. An outline of the steps: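 Test agents were incubated with a yeast strain of defined genotype (DNA damage repair defect). Inhibition of growth was derived by comparison with vehicle-exposed cultures.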

This note sets out measurements from PubChem BioAssay (NCI).

This is part of a sample that, as a whole, favours compounds with a hit. Of some 79,000 tested, about 15% had one in any assay. Calls of active or inactive are those of the source. No stated cut-off is given here; in the data, active means growth inhibition above about 70%; inactive means the rest.

In the case of `COC1C2CC3C4(CCC5C6(C)CCCC53C(C14)N(C)C6)CC21CCC23C4C=C5C6=C(CCC5(CC42)C3O1)C1(C)CC(C6)CN(C)C1` (stereo not given), the growth inhibition in assay [1] was 33.6% (inactive); in assay [2], 9.35% (inactive); in assay [3], 15.6% (inactive); in assay [4] it was 18.5% (inactive); in assay [5] it was 26.6% (inactive).
Taken in the same sequence, the figures for `O=C(O)CCC12CCC(=O)C=C1NC(=O)CC2` (stereo not given) were 1.55% (inactive), -4.4% (inactive), -1.65% (inactive), 0.15% (inactive) and -1.25% (inactive).
The matching figures for `O=C(Nc1cccc2c(NC(=O)N3CCCCC3)cccc12)N1CCCCC1`: -16.2% (inactive), -26.2% (inactive), 4.1% (inactive), 9.55% (inactive) and 2.8% (inactive).
Taken in the same sequence, the figures for `O=[N+]([O-])c1ccc(-c2cc3ccccn3c2)cc1` were -5.1% (inactive), -46.2% (inactive), -11.8% (inactive), 11.8% (inactive) and -18.1% (inactive).
As to `NC(=O)/N=C/NC(N)=O`, the growth inhibition was 21.6% (inactive) in assay [1]; -14.3% (inactive) in assay [2]; -5.3% (inactive) in assay [3]; -24.5% (inactive) in assay [4]; 2.65% (inactive) in assay [5].
The matching figures for `CC/C(=C/CO)c1ccccc1`: 46.5% (inactive), 5.65% (inactive), 6.05% (inactive), 10.8% (inactive) and 36.4% (inactive).
Consider `Cn1c(=O)c2c(nc(Br)n2CC(=O)c2ccc([N+](=O)[O-])cc2)n(C)c1=O`, for which the growth inhibition was 24.8% (inactive) in assay [1]; 16.1% (inactive) in assay [2]; 18.9% (inactive) in assay [3]; 0.55% (inactive) in assay [4]; 27.4% (inactive) in assay [5].
As to `O=C(O)c1[nH]c2c(=O)[nH]c(=O)[nH]c2c1Br`, the growth inhibition in assay [1] was 5.25% (inactive); in assay [2] it was -2.8% (inactive); in assay [3] it was -4.35% (inactive); in assay [4] it was 2.15% (inactive); in assay [5], 15% (inactive).
The matching figures for `Cc1ccc(S(=O)(=O)C/C(=N\Nc2ccc([N+](=O)[O-])cc2[N+](=O)[O-])c2ccccc2)cc1`: 38.4% (inactive), -9.45% (inactive), 12.4% (inactive), -0.25% (inactive) and 18.7% (inactive).
Taken in the same sequence, the figures for `Fc1ccccc1C1CC(c2ccc3ccccc3c2)=Nc2ccccc2S1` (stereo not given) were 30.9% (inactive), 12.1% (inactive), 13.4% (inactive), 10.4% (inactive) and 34.4% (inactive).
Taken in the same sequence, the figures for `CC1=NN(c2ccccc2)C(=O)/C1=C(\[O-])c1ccccc1.CC1=NN(c2ccccc2)C(=O)/C1=C(\[O-])c1ccccc1.CC1=NN(c2ccccc2)C(=O)/C1=C(\[O-])c1ccccc1.[Fe+3]` were 1.8% (inactive), -5.75% (inactive), -16.7% (inactive), -2.9% (inactive) and 4.45% (inactive).
As for `O=c1cc(CO)oc(C(Nc2cccc(Cl)c2)c2ccccc2)c1O` (stereo not given), the growth inhibition was 34.2% (inactive) in assay [1]; -4.65% (inactive) in assay [2]; -15.2% (inactive) in assay [3]; 10.2% (inactive) in assay [4]; 21.1% (inactive) in assay [5].
The matching figures for `COc1ccc2c(c1)OC(c1cccnc1)C(c1ccccc1)C2=O` (stereo not given): -5.45% (inactive), -27.9% (inactive), 15.4% (inactive), 16.1% (inactive) and -0.05% (inactive).
The matching figures for `CS(=O)(=O)Nc1nc2ccccc2c(=O)o1`: -50.8% (inactive), -21.9% (inactive), -39.7% (inactive), 3.75% (inactive) and 4.85% (inactive).
Taken in the same sequence, the figures for `CCOC(=O)CCCCC(N)=O` were -4.3% (inactive), -7.6% (inactive), 1.15% (inactive), 11.4% (inactive) and 2.7% (inactive).
As for `CN(/N=C(\C(=O)O)c1ccccc1)C1=NCCN1`, the growth inhibition is -12% (inactive) in assay [1]; -7.95% (inactive) in assay [2]; 41.2% (inactive) in assay [3]; -1.4% (inactive) in assay [4]; 9.3% (inactive) in assay [5].
The matching figures for `COC1OC2COC(c3ccccc3)OC2C2C1N2C(=S)SC` (stereo not given): -4.05% (inactive), 1.7% (inactive), -17.6% (inactive), -0.75% (inactive) and -0.55% (inactive).
The matching figures for `CCCCCCCCCCCCNCC(O)c1cc(-c2ccccc2)nc2c(Cl)cc(Cl)cc12` (stereo not given): 8.1% (inactive), 8.9% (inactive), 29.1% (inactive), -8% (inactive) and 26.5% (inactive).
Taken in the same sequence, the figures for `O=c1c(O)c(O)c1=O` were 1.3% (inactive), -7% (inactive), 0.7% (inactive), 9.3% (inactive) and -15.5% (inactive).
On to `Cc1ccc2cc(N)ccc2c1`, for which the growth inhibition in assay [1] is -2.9% (inactive); in assay [2] it was 8.05% (inactive); in assay [3], -9.85% (inactive); in assay [4], 20.1% (inactive); in assay [5] it was 23.1% (inactive).
On to `O=C1NCCCC1CCO` (stereo not given), for which the growth inhibition is -8.35% (inactive) in assay [1]; -3.65% (inactive) in assay [2]; -3.65% (inactive) in assay [3]; 5.5% (inactive) in assay [4]; -3.85% (inactive) in assay [5].
Regarding `O=[N+]([O-])c1ccc2nc[nH]c2c1`, the growth inhibition was 48.8% (inactive) in assay [1]; 4.9% (inactive) in assay [2]; 25.5% (inactive) in assay [3]; -0.2% (inactive) in assay [4]; 43.1% (inactive) in assay [5].
Taken in the same sequence, the figures for `O=C(C/C(=C/c1ccccc1)[N+](=O)[O-])c1ccccc1` were 99.2% (active), 99.2% (active), 98.8% (active), 99% (active) and 98.8% (active).
The matching figures for `COC(=O)C1(CC(=O)c2ccc(C)cc2)NC(=S)NC(=O)C1C#N` (stereo not given): -4.7% (inactive), -4.8% (inactive), -8.65% (inactive), -34.6% (inactive) and -0.85% (inactive).
The matching figures for `O=C(O)/C(=C/c1ccccc1)c1ccccc1`: -9.3% (inactive), -45% (inactive), -23.1% (inactive), -33.5% (inactive) and 26.8% (inactive).
For the compound `NC(=S)N/N=C1\CCCCC1C(O)(C(F)(F)Cl)C(F)(F)Cl` (stereo not given), the growth inhibition in assay [1] is -26.2% (inactive); in assay [2], -33.8% (inactive); in assay [3], -8.9% (inactive); in assay [4], -11.5% (inactive); in assay [5] it was -25.2% (inactive).
Consider `O=C(/C=C/c1ccccc1)CC(=O)c1ccccc1.O=C(/C=C/c1ccccc1)CC(=O)c1ccccc1.[Cu]`, for which the growth inhibition in assay [1] was -17.1% (inactive); in assay [2], -10.7% (inactive); in assay [3], -35.8% (inactive); in assay [4] it was -2.45% (inactive); in assay [5] it was -15.9% (inactive).
The matching figures for `N#C/C(=C\c1ccc2[nH]ccc2c1)C(=O)NCCCCNC(=O)/C(C#N)=C/c1ccc2[nH]ccc2c1`: 5.35% (inactive), 23.2% (inactive), -21.4% (inactive), 9.65% (inactive) and 5.7% (inactive).
With `O=[N+]([O-])c1cccc(-c2oc(C=Nc3ccccc3)c([N+](=O)[O-])c2-c2cccc([N+](=O)[O-])c2)c1`, the growth inhibition in assay [1] was -5% (inactive); in assay [2], -0.8% (inactive); in assay [3], 14.4% (inactive); in assay [4], 17.6% (inactive); in assay [5], 19.6% (inactive).
The matching figures for `O=C(Nc1ccc(Cl)c(Cl)c1)Oc1ccc(-c2ccccc2)cc1`: 73.2% (active), 88% (active), 43.6% (inactive), 87.5% (active) and 95.7% (active).
The matching figures for `Oc1ccc(Cl)cc1N1CCOCC1`: 9.55% (inactive), 24.1% (inactive), -15.2% (inactive), -19.6% (inactive) and -15% (inactive).
The matching figures for `COC(=O)/C=C(/C(=O)OC)C1(C)c2cc(C(=O)OC)c(C(=O)OC)c(N)c2C(=N)N1c1ccccc1` (stereo not given): -3.75% (inactive), 25.9% (inactive), -12.4% (inactive), -5.15% (inactive) and -0.9% (inactive).
